# Screens (PubChem BioAssay)
# Cav3 T inh – Cav3.2 calcium influx blockers – cell-based, Fluo-4 calcium fluorescence, FDSS, MLSMR library, primary screen; Voltage-dependent T-type calcium channel subunit alpha-1H (Homo sapiens), O95180; 100,000 compounds, 4% hits; B-score at 10 µM; AID 449739, 2010; Cav3.2-expressing cells; hits give low values;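 active = single-dose well whose peak fluorescence ratio is a statistical outlier from its plate by either plate-standardised score or position-corrected B-score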
# CYP2C9 inh – blockers of cytochrome P450 2C9 activity – biochemical, luminescence, ADME assay, primary screen | 96,000 compounds, 20% hits | inhibition, % at 5 µM | P11712 | CYP2C9 Supersomes, luciferin-H conversion;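 active = blocking of liver enzyme CYP2C9 beyond about 50% at 5 µM, limit read from the data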
# CYP2C19 activ – human CYP2C19 activators, primary screen, biochemical, luminescence. recombinant CYP2C19, luciferin-H EGE luminescence; hits give high values; 0 = fully inhibited enzyme, 1 = untreated enzyme. activation factor at 5 µM. 96,000 tested, under 10 active. AID 1025, 2008;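 active = activation factor of at least 2 at 5 µM in the primary screen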;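 also: 0 = wells with 2.5 mM tranylcypromine and 1 = vehicle-only wells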
# Target sequence (P33261 whole entry, looked up): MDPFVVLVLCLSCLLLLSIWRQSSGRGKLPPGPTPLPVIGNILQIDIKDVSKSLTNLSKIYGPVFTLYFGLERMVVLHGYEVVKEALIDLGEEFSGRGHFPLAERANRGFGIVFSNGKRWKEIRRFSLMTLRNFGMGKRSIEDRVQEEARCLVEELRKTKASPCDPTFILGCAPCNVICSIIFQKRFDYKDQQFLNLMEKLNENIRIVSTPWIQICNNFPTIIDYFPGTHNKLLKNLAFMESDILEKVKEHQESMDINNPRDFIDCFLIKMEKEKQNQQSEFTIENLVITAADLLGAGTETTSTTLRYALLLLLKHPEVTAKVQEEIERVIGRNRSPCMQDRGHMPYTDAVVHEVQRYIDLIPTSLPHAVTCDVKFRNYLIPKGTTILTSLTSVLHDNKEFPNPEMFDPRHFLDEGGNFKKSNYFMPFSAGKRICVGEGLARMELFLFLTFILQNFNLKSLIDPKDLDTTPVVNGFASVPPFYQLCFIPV
# CYP2C9 activ – human CYP2C9 activators, primary screen, biochemical, luminescence; Cytochrome P450 2C9 (Homo sapiens), P11712; recombinant CYP2C9, luciferin-H conversion; hits give high values; factor 1 = untreated enzyme, 0 = blocked; activation factor at 5 µM; 96,000 compounds, 1.4% hits;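 active = activation factor of 2 or more for CYP2C9 at a 5 µM dose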;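 also: 0 = sulfaphenazole-blocked wells and 1 = vehicle-only wells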
# CYP2C19 inhib – blockers of cytochrome P450 2C19 activity – biochemical, luminescence, ADME assay, primary screen. CYP2C19 Supersomes, luciferin-H EGE luminescence, 30 min. inhibition, % at 5 µM. 96,000 compounds, 21% hits;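 active = CYP2C19 inhibition above a set limit at 5 µM in the primary screen, cut at about 50% in these data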;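 also: plate controls were negative control wells for no effect and 2.5 mM tranylcypromine positive control for full effect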
# * marks the source's active call; other numbers are inactive results; / = no result given. Compounds with a hit are over-represented: about 27% of the library has one in this group of screens.
SMILES,Cav3 T inh,CYP2C9 inh,CYP2C19 activ,CYP2C9 activ,CYP2C19 inhib
COc1cc(OC)c(C(=O)Nc2cccc(C(C)=O)c2)cc1OC,-0.532,58.8*,0.7,0.4,32.9
CCOC(=O)N1CCN(Cc2nc(-c3ccc(C)cc3)no2)CC1,0.36,5.5,1,0.9,1.4
O=C(NCc1cccs1)C1CCN(C(=O)NCc2ccccc2)CC1,0.111,/,/,/,/
COc1cccc(C(=O)/C=C/c2ccc(SC)cc2)c1,0.204,39.7,0.1,0.6,92.2*
Cc1cccc(NC(=S)NC(=O)CCc2ccccc2)c1C,-0.222,7.5,0.9,0.9,13.3
CS(=O)(=O)NCCSCc1c(Cl)cccc1Cl,-0.649,62.9*,0.7,0.4,25.8
N#CCCN(C(=O)Nc1ccccc1)c1ccccc1,/,7.1,0.4,0.9,59.9*
CC(=O)C1=C(O)C=C(c2ccco2)CC1c1ccco1 (stereo not given),-1.9,50.9*,0.5,0.5,50.3*
CCOC(=O)CSc1nc2c(sc(=S)n2-c2ccccc2OC)c(=O)n1Cc1ccco1,-5.63*,54.6*,0.1,0.5,85.2*
N#Cc1c(N2CCN(C(=O)c3ccccc3Cl)CC2)nc(-c2ccccc2)c2c1CCCC2,/,64.0*,0.5,0.4,50.3*
COc1ccccc1C(CCN(Cc1cccs1)C(C)=O)c1ccco1 (stereo not given),-4.96*,90.3*,0.1,0.1,92.4*
O=C(N/N=C/c1ccc(OCCCF)cc1)c1cc(OCC(F)(F)F)ccc1OCC(F)(F)F,-0.123,31.3,0.6,0.7,37.3
Cn1c(Cn2c(=O)sc3ccccc32)nnc1SCC(=O)Nc1ccc2c(c1)OCO2,-0.12,/,/,/,/
O=C(O)CCC(=O)NCc1ccc(F)cc1,0.0476,49.1,0.9,0.5,7.8
C#CC(CO)N(CCN(Cc1ccccc1)C(C#C)CO)Cc1ccccc1 (stereo not given),-6.71*,94.6*,0,0.1,100.0*
COc1ccc(-c2noc(-c3ccc(Br)o3)n2)cc1OC,-0.00536,-8.4,1,1.1,4.3
CCOC(=O)c1ccc(-n2c(N)c(C(=O)NCC3CCCO3)sc2=S)cc1 (stereo not given),-0.409,82.7*,0.8,0.2,17.8
Cc1ccc(-c2csc3ncnc(Sc4nnc(CN5CCCCCC5=O)o4)c23)cc1,-6.69*,83.1*,0.5,0.2,51.8*
CC(=O)c1cc2c(cc1NC(=O)CN1CCN(c3ccc(F)cc3)CC1)OCO2,0.106,40.5,1,0.6,-0.2
CS(=O)(=O)N1N=C(c2ccc(Br)cc2)CC1c1cccs1 (stereo not given),-0.895,35.4,0.1,0.6,91.6*
COc1cccc(C(=O)Nc2cccc(OC(C)=O)c2)c1,0.53,6.3,0.7,0.9,25.3
COc1cc(CNc2ccc(C)c(C)c2)cc(OC)c1OC,-0.423,58.4*,0.1,0.4,91.2*
COc1ccc(Cc2nnc(NC(=O)c3ccco3)s2)cc1,1.4,65.0*,0.6,0.3,36.7
COC(=O)CNC(=O)c1nn(-c2cccc(OC)c2)c(=O)c2ccccc12,/,16.1,1,0.8,2.6
CCC(=O)Nc1nc(=S)ss1,-0.404,98.8*,0.8,0,23.3
SMILES,Cav3 T inh,CYP2C9 inh,CYP2C19 activ,CYP2C9 activ,CYP2C19 inhib
O=C(CCCCn1c(=O)c2ccccc2n(Cc2ccc(F)cc2)c1=O)NCc1ccco1,/,84.9*,0.2,0.2,81.4*
CCc1nnc(NC(=O)CC(CN(C)S(=O)(=O)c2ccccc2)c2ccccc2)s1 (stereo not given),-6.88*,43.9,0.8,0.6,24.0
Cc1cc(NC(=O)CCC(=O)N(C2CC2)C2(C(=O)NC3CCCC3)CCC(C)CC2)no1 (stereo not given),-0.79,71.2*,0.4,0.3,58.6*
N#Cc1c(N)nc2c(c1N)CC(=O)N2c1ccccc1-c1ccccc1,1.14,86.9*,0,0.1,95.9*
CCCCS(=O)(=O)c1sc2nc(C)cc(C)c2c1N,0.235,-165.4,0.1,2.7*,89.4*
CCC(C)(C)n1nnnc1C(c1ccc(O)c(OC)c1)N1CCN(c2nc3ccccc3s2)CC1 (stereo not given),-2.56,77.3*,0.7,0.2,28.8
COc1ccc(S(=O)(=O)n2c(CCN3CCOCC3)nc3ccccc32)cc1,-1.25,-67.2,0.9,1.7,12.8
COc1ccc(C2=NCC(CSc3nnc(-c4ccc5c(c4)OCO5)o3)S2)cc1 (stereo not given),-2.14,37.7,0.5,0.6,45.9
CCCc1cc(=O)n2[nH]c(-c3ccc(OC)cc3)nc2n1,-0.357,15.3,0.9,0.8,5.3
CN1c2ccccc2C(O)=C(C(=S)Nc2ccccc2)S1(=O)=O,-0.432,81.8*,1,0.2,1.0
O=C(CCNS(=O)(=O)c1cccs1)N1CCc2ccccc2C1,1.11,2.6,0.4,1,58.9*
CCCN(CCC)C(=O)CC(c1ccc(F)cc1)c1ccco1 (stereo not given),-2.11,55.3*,0.5,0.4,50.6*
CC(C)(C)c1ccc(C(=O)NCc2ccc(Cl)cc2)cc1,-1.03,9.8,0.6,0.9,38.8
CCn1c(C)[n+](CC(O)COCC2CC=CCC2)c2ccccc21 (stereo not given),0.391,-3.6,1.1,1,-13.4
O=C1OCCC1Sc1nc2cc(Cl)ccc2s1 (stereo not given),0.136,-163.0,0.1,2.6*,91.7*
O=C(CN1CCN(c2ccccc2)CC1)Nc1ccc(Oc2ccccc2)cc1,-1.68,16.8,1,0.8,1.2
COc1cc(OC)cc(C(=O)NCCOc2ccccc2)c1,0.00316,13.6,0.4,0.9,62.3*
O=C1CC(SCCO)C(=O)N1c1ccccc1 (stereo not given),0.108,20.6,0.8,0.8,17.6
O=C(N/N=C1\CCCc2ccccc21)c1ccccc1[N+](=O)[O-],-0.0462,/,/,/,/
CCC(OC(=O)c1nsc(Cl)c1Cl)C(=O)NCc1cccs1 (stereo not given),-0.466,/,/,/,/
COc1ccc(C(=O)Cn2c(Br)nc3c2c(=O)n(C)c(=O)n3C)cc1OC,-0.0347,4.7,1,1,3.4
Cc1c(Br)ccc(NC(=O)CCN2C(=O)C3C4CCC(C4)C3C2=O)c1C (stereo not given),0.799,-73.9,0.8,1.7,24.8
NC(=O)NC(Cc1ccccc1)C(=O)NCC1(N2CCCCC2)CCCCC1 (stereo not given),0.152,-5.0,1.2,1.1,-18.2
CC(=O)/C=N/Nc1ccccc1,-0.453,60.1*,1.1,0.4,-6.2
COc1ccc(CCNc2ccc(C(CC(N)=O)NC(=O)Cc3ccc(Br)cc3)cc2[N+](=O)[O-])cc1 (stereo not given),-0.161,/,/,/,/
O=C(CCCC(=O)N(CC(=O)NC1CCCCC1)Cc1ccc2c(c1)OCO2)Nc1ccccn1,-0.0338,63.9*,0.4,0.4,64.6*
Cc1cc(C)cc(-n2nnnc2SCC(=O)N2CCOCC2)c1,-0.094,/,/,/,/
O=C(CC1(O)C(=O)N(Cc2ccccc2)c2ccccc21)c1ccc2c(c1)OCO2 (stereo not given),-1.8,19.7,0.9,0.8,12.3
